Most compounds without a hit are left out; they make up all but 8% or so of the library.
Marburg entry inh = inhibitors of Marburg virus binding or cell entry; Marburg virus pseudotyped entry inhibition, cell reporter; Potency, µM (highest dose often 37.8 µM), for the others: at the top dose activity change, negative = inhibition, actives largely listed as inhibitors; 300,000 compounds, 1.8% hits; calls by dose curve; tested in HEK293 cells; also: potency is read from the fitted curve at half-maximal effect; % is scaled to controls: 0 for no effect and ±100 for the full control effect
HCV inhibitor = HCV inhibition; Huh7.5.1 HCVcc-Cre infection, luciferase reporter, 44 h; 340,000 compounds, 3.4% hits; Potency, µM (highest dose often 41.8 µM), without a hit: top-dose activity change, negative = inhibition, most hits filed as inhibitors; AID 651820; active = well fitted inhibition curve with a large enough effect; inconclusive = small, poorly fitted or top-dose-only effect, or another doubt; inactive = no such curve, though single readings can be large or run the other way; also: potency is read from the fitted curve at half-maximal effect; % is scaled to controls: 0 for no effect and ±100 for the full control effect
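A cell-based infection assay in which seeded cells (1,000 per well) receive test compound after 4 h, are inoculated with HCVcc-Cre at approximately 0.5 moi, and are incubated 44 h before luminescence detection.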
HCMV inh = blocks human cytomegalovirus replication. HFF cells, HCMV-luciferase reporter, 72 h; active compounds read low. activity change, negative = inhibition, % at 57.5 µM. 410,000 compounds, 4.5% hits. AID 1259415; in the data active = activity change below about -60%; inconclusive = no clear call, values can overlap the other calls; inactive = above about -39%; also: % is scaled to controls: 0 for no effect and ±100 for the full control effect
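Steps: HFFs plated, 16 h 37C; compounds added; HCMV-luciferase added to MOI 1 PFU/cell; 72 h 37C; OneGlo reagent, 5 min room temperature; luminescence read, normalized to controls.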
SARS PLP yeast = blocks SARS-CoV papain-like protease in a yeast assay | S. cerevisiae expressing SARS-CoV PLpro, growth rescue | AID 485353 | Potency, µM (doses to about 32.9 µM), inactives show at the top dose activity, positive = growth rescue, most hits filed as activators | 330,000 compounds, 0.19% hits; calls by dose curve; also: potency is read from the fitted curve at half-maximal effect; 0% is about no effect; nearly all actives have a fitted effect of over 55% in size
FMDV inh = blocks foot and mouth disease virus; Potency, µM (doses to about 57.9 µM), for the others: at the top dose activity change, negative = inhibition, most hits filed as inhibitors; FMDV antiviral cell-based qHTS; 410,000 compounds, 1.2% hits; calls by dose curve; tested in HEK293T cells; also: read-out not given here; potency is read from the fitted curve at half-maximal effect; % is scaled to controls: 0 for no effect and ±100 for the full control effect; nearly all actives have a fitted effect of over 45% in size
LASV entry inh = blocks Lassa virus binding to or entry into cells; AID 540256; Potency, µM (series often up to 37.9 µM), without a hit: at the top dose activity change, negative = inhibition, actives largely listed as inhibitors; 300,000 compounds, 1.2% hits; Lassa virus pseudotype entry inhibition, cell reporter; calls by dose curve; tested in HEK293 cells; also: potency is read from the fitted curve at half-maximal effect; % is scaled to controls: 0 for no effect and ±100 for the full control effect; nearly all actives have a fitted effect of over 50% in size
The depositor's hits bear a star; [ ] = dose if it differs, or a comment.

Screening CSc1nc(N)nc(SCC(=O)C23CC4CC(CC(C4)C2)C3)c1C#N returned Marburg entry inh 21µM*, HCV inhibitor 10µM*, HCMV inh -33, SARS PLP yeast -22%, FMDV inh inconclusive and LASV entry inh -6%.
Screening O=C(CCCCn1c(=O)[nH]c2ccccc2c1=O)N1CCN(c2cccc(C(F)(F)F)c2)CC1 returned Marburg entry inh 9.2µM*, HCV inhibitor 11µM*, HCMV inh -34, SARS PLP yeast -16%, FMDV inh -28% and LASV entry inh 16µM*.
For COCCNC(=O)/C(C#N)=C/c1cccc(NC(=O)c2ccccc2Cl)c1 the results were Marburg entry inh -1%, HCV inhibitor 14%, HCMV inh 65, SARS PLP yeast 15%, FMDV inh 0% and LASV entry inh 14%.
`C=CCC12C=C(OC)C(=O)C(C1=O)C(c1ccc(OC)cc1)C2C` (stereo unspecified) gave Marburg entry inh 0%[14.2 µM] and LASV entry inh inconclusive.
`CCN(CC)S(=O)(=O)c1ccc2c(c1)nc(CCC(=O)O)n2CC` gave Marburg entry inh 1%[14.2 µM], HCV inhibitor 15%, HCMV inh -13, SARS PLP yeast 2%, FMDV inh -2% and LASV entry inh 10%.
Screening CCOC(=O)c1c(NC(=O)Cc2ccccc2)sc2c1CCN(C)C2 returned HCV inhibitor inconclusive, HCMV inh -20, SARS PLP yeast inconclusive and FMDV inh -1%.
Screening COC(=O)[C@@H]1[C@@H](CO)[C@@H]2Cn3c(cccc3=O)[C@@H]2N1C(=O)c1cnccn1 returned HCMV inh 23.
`Cc1ccc(S(=O)(=O)NC2c3cccc4cccc(c34)C2Sc2n[nH]c(N)n2)cc1` (stereo unspecified) gave Marburg entry inh inconclusive, HCV inhibitor inconclusive, HCMV inh -3, SARS PLP yeast inconclusive, FMDV inh 1% and LASV entry inh -27%.
For COc1ccccc1NS(=O)(=O)c1cc(C)ccc1C the results were Marburg entry inh 10µM*, HCV inhibitor -6%, HCMV inh 21, SARS PLP yeast 1%, FMDV inh 52% and LASV entry inh 0%.
`O=C(CCCl)N1c2ccccc2C=Cc2ccccc21` gave HCV inhibitor inconclusive, HCMV inh -71* and FMDV inh -5%.
For Cc1sc2ncnc(Sc3ccccc3C(=O)Nc3ccc(C#N)cc3)c2c1C the results were Marburg entry inh inconclusive, HCV inhibitor 25µM*, HCMV inh inconclusive, SARS PLP yeast -8%, FMDV inh 14% and LASV entry inh inconclusive.
N=C1C=CC(=C(c2ccc(N)cc2)c2ccc(N)cc2)C=C1 was read as Marburg entry inh 4µM*, HCV inhibitor 6.3µM*, HCMV inh -100*, FMDV inh -47% and LASV entry inh 5µM*.
`CCNC(=O)C1(C)CCCN(C(=O)c2cc(-c3cccs3)oc2C)C1` (stereo unspecified) gave HCMV inh -4 and FMDV inh -17%.
Screening O=C(Nc1ccc(S(=O)(=O)N2CCCC2)cc1)C1CCCN1C(=O)c1cccs1 (stereo unspecified) returned Marburg entry inh 0%[46.1 µM], HCV inhibitor 4%, HCMV inh -101*, SARS PLP yeast 2%, FMDV inh -6% and LASV entry inh -4%.
`CC(=O)CSc1ccc(-c2nc3cc(C)c(C)cc3[nH]2)cn1` gave Marburg entry inh inconclusive, HCV inhibitor inconclusive, HCMV inh -100*, SARS PLP yeast 0%, FMDV inh 8.9µM* and LASV entry inh inconclusive.
`O=C(C[n+]1ccc(C(=O)c2ccccc2)cc1)Nc1ccc(C(F)(F)F)cc1` gave Marburg entry inh inconclusive, HCV inhibitor 2µM*, HCMV inh -4, SARS PLP yeast 3%, FMDV inh -6% and LASV entry inh 15%[46.1 µM].
For CCc1ccc(N2CC(C(=O)N/N=C/c3cc([N+](=O)[O-])ccc3O)CC2=O)cc1 (stereo unspecified) the results were Marburg entry inh -3%[46.1 µM], HCV inhibitor inconclusive, HCMV inh inconclusive, SARS PLP yeast 5%, FMDV inh -6% and LASV entry inh 7.1µM*.
`O=C(Nc1cc(F)ccc1F)C1COc2ccccc2C1` (stereo unspecified) gave HCMV inh 12, FMDV inh 20% and LASV entry inh 4%[46.1 µM].
C=CCc1cc(Cl)ccc1OCCCn1ccnc1 was read as HCV inhibitor inconclusive, HCMV inh 44, SARS PLP yeast -5% and FMDV inh -13%.
`COc1ccc(OC)c(NC(=O)Cn2cnc3sc(C)c(S(=O)(=O)N4CCN(c5ccccc5OC)CC4)c3c2=O)c1` gave Marburg entry inh 13%[46.1 µM], HCMV inh 9, FMDV inh -21% and LASV entry inh 7%[46.1 µM].
For Cc1ccc(C)n1C1C(=O)N(C)c2ccc(Cl)cc21 (stereo unspecified) the results were HCMV inh 19.
`S=C(Nc1ccc(Cl)cc1)Nc1cccc2cnccc12` gave Marburg entry inh inconclusive, HCV inhibitor inconclusive, HCMV inh -98*, SARS PLP yeast -98%, FMDV inh -6% and LASV entry inh inconclusive.
Screening CCc1ccc([C@@H]2CC(=O)[C@@H]3CN(S(=O)(=O)c4ccccc4)[C@H](c4ccc(OC)cc4)C[C@@H]3N2S(=O)(=O)c2ccc(C)cc2)cc1 returned HCMV inh -3 and FMDV inh -23%.
COc1ccc(CC(=O)NCC2CCCN(Cc3ccc(SC)cc3)C2)cc1 (stereo unspecified) was read as HCV inhibitor -16%, HCMV inh 12, SARS PLP yeast 2% and FMDV inh -6%.
`Cc1ccccc1NC(=O)c1c(NC(=O)c2ccccc2)sc2c1CCC2` gave HCMV inh 21, FMDV inh -7% and LASV entry inh 16%[46.1 µM].
`N#Cc1cc2sc3nnc(-c4ccncc4)n3c2cc1C#N` gave Marburg entry inh inconclusive, HCV inhibitor inconclusive, HCMV inh -62*, SARS PLP yeast -13%, FMDV inh 0% and LASV entry inh -24%.
`Cc1ccc(S(=O)(=O)N2CCC(C(=O)N3CCC[C@H]3C(=O)NCC(C)C)CC2)cc1` gave Marburg entry inh 3%[46.1 µM], HCV inhibitor 20%, HCMV inh -15, SARS PLP yeast -3%, FMDV inh 0% and LASV entry inh 16%[46.1 µM].
CNC(=S)NNc1nc(C)cc(C)n1 was read as Marburg entry inh 26%[46.1 µM], HCV inhibitor 16%, HCMV inh 0, SARS PLP yeast 1%, FMDV inh -11% and LASV entry inh 1%[46.1 µM].
For O=C(CCl)Nc1cc(S(=O)(=O)N2CCCCCC2)ccc1Cl the results were Marburg entry inh inconclusive, HCV inhibitor 35µM*, HCMV inh -64*, SARS PLP yeast 8%, FMDV inh inconclusive and LASV entry inh inconclusive.
For CCC(=O)N1CCc2cc(Br)cc(S(=O)(=O)N3CCCC(C(=O)NCc4cccc(OC)c4)C3)c21 (stereo unspecified) the results were Marburg entry inh -25%[46.1 µM], HCMV inh -35, FMDV inh 9% and LASV entry inh 12%[46.1 µM].
For CCC1CCCCN1c1nc2c(C=O)c(C)nn2c2ccccc12 (stereo unspecified) the results were Marburg entry inh inconclusive, HCV inhibitor 10µM*, HCMV inh -64*, SARS PLP yeast -16%, FMDV inh -23% and LASV entry inh inconclusive.
